Source: the supplement of paper PMC10849652
Of roughly 8,800 targets only a part is listed; those with a hit were picked by preference. About 0.5% of all pairs of compound and target were hits.

How the values were obtained:
Assay in all cases: log2 fold change, soluble protein after heating vs DMSO (PISA); higher = thermal stabilisation; K562 lysate, 10 uM; active = over 0.2 and 3.5 SD of the protein, either way, in both replicates (recomputed)
lapatinib = compound: CS(=O)(=O)CCNCc1ccc(-c2ccc3ncnc(Nc4ccc(OCc5cccc(F)c5)c(Cl)c4)c3c2)o1 [lapatinib]
In short: (§1)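 K562 pellets were dounce-homogenised in PBS pH 7.4 containing 1 mM MgCl2, and the crude extract, at 1 mg/mL protein, was exposed to 10 μM compound for 30 min. Aliquots were heated for 3 min across 48°C-58°C, pooled, brought to 0.5% NP-40 at 4°C and spun at 21,000xg for 90 min, with the supernatant taken as soluble protein. TMTpro 16plex LC-MS/MS with equalised channel sums quantified that protein. Values are log-two fold changes in thermal stability relative to solvent controls, taken from duplicates.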

pictilisib = compound: CS(=O)(=O)N1CCN(Cc2cc3nc(-c4cccc5[nH]ncc45)nc(N4CCOCC4)c3s2)CC1 [pictilisib]
In short: as §1

crizotinib = compound: C[C@@H](Oc1cc(-c2cnn(C3CCNCC3)c2)cnc1N)c1c(Cl)ccc(F)c1Cl [crizotinib]
In short: as §1

[1] = compound: C[C@H](C1=CC=C(C=C1)C(=O)NC2=C3C=CNC3=NC=C2)N
In short: as §1

duvelisib = compound: C[C@H](Nc1ncnc2nc[nH]c12)c1cc2cccc(Cl)c2c(=O)n1-c1ccccc1 [duvelisib]
In short: as §1

gandotinib = compound: Cc1cc(Nc2cc(CN3CCOCC3)c3nc(C)c(Cc4ccc(Cl)cc4F)n3n2)n[nH]1 [gandotinib]
In short: as §1

tozasertib = compound: Cc1cc(Nc2cc(N3CCN(C)CC3)nc(Sc3ccc(NC(=O)C4CC4)cc3)n2)n[nH]1 [tozasertib]
In short: as §1

doramapimod = compound: Cc1ccc(-n2nc(C(C)(C)C)cc2NC(=O)Nc2ccc(OCCN3CCOCC3)c3ccccc23)cc1 [doramapimod]
In short: as §1

bafetinib = compound: Cc1ccc(NC(=O)c2ccc(CN3CC[C@H](N(C)C)C3)c(C(F)(F)F)c2)cc1Nc1nccc(-c2cncnc2)n1 [bafetinib]
In short: as §1

[2] = compound: Cc1cccc(CC(=O)N2CCc3c2ccc(-c2cn(C)c4ncnc(N)c24)c3F)n1
In short: as §1

Measured: log2 fold change

MOCS1 isoform 8 (UniProt Q9NZB8)
inactive: lapatinib -0.022 | pictilisib -0.003 | crizotinib -0.046 | [1] -0.078 | duvelisib 0 | gandotinib 0.012 | tozasertib 0.11 | doramapimod 0.018 | bafetinib -0.032 | [2] 0.04

KPNA2 (UniProt P52292)
inactive: lapatinib -0.016 | pictilisib 0.024 | crizotinib -0.063 | [1] -0.001 | duvelisib 0.011 | gandotinib -0.066 | tozasertib 0.017 | doramapimod 0.003 | bafetinib -0.028 | [2] 0.05

MED10 (UniProt Q9BTT4)
UniProt Q9BTT4, sequence (Q9BTT4 whole entry, looked up): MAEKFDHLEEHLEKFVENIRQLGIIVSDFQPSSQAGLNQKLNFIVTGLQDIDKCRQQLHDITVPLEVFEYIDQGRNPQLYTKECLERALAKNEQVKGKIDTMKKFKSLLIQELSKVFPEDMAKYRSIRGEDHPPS
inactive: lapatinib 0.107 | pictilisib 0.232 | crizotinib 0.016 | [1] -0.024 | duvelisib 0.016 | gandotinib 0.04 | tozasertib -0.057 | doramapimod 0.014 | bafetinib 0.187 | [2] 0.055

MRPL35 (UniProt Q9NZE8)
inactive: lapatinib 0.051 | pictilisib 0.001 | crizotinib 0.01 | [1] -0.207 | duvelisib -0.054 | gandotinib 0 | doramapimod -0.023 | bafetinib -0.02 | [2] 0.039

LAP3 (UniProt P28838)
active: [1] -0.531 | gandotinib 0.385 | [2] 0.331
inactive: lapatinib -0.021 | pictilisib 0.003 | crizotinib -0.102 | duvelisib 0.034 | tozasertib -0.126 | doramapimod 0.02 | bafetinib 0.014

MAPK12 (UniProt P53778)
inactive: pictilisib 0.059 | duvelisib -0.061 | gandotinib -0.15 | tozasertib 0.248 | bafetinib 0 | [2] -0.163
active: [1] 0.868

MDM2 isoform 11 (UniProt Q00987)
UniProt Q00987, sequence (Q00987 whole entry, looked up): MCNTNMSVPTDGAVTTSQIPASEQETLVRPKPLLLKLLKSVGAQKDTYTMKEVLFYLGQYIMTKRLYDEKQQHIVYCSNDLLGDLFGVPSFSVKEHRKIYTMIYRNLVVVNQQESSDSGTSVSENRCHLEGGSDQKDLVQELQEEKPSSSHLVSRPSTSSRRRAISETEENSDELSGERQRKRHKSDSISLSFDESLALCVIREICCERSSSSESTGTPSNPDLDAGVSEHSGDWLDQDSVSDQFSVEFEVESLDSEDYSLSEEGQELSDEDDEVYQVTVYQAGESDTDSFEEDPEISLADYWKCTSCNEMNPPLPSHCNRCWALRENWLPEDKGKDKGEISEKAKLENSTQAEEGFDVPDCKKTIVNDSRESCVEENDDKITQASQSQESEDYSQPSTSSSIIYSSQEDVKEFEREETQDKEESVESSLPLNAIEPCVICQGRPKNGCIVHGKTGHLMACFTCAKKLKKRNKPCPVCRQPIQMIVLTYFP
inactive: pictilisib -0.003 | crizotinib 0.014 | [1] -0.004 | gandotinib 0.044 | doramapimod 0.009 | bafetinib 0.054 | [2] -0.158

LSM11 (UniProt P83369)
inactive: crizotinib 0.025 | [1] -0.123 | duvelisib 0.009 | gandotinib 0.039 | tozasertib 0.011 | doramapimod 0.123 | [2] -0.394

MPDZ (UniProt O75970)
inactive: lapatinib 0.046 | crizotinib 0.127 | [1] 0.099 | duvelisib -0.003 | gandotinib 0.016 | tozasertib 0.118 | doramapimod 0.053 | [2] -0.066

MRC2 (UniProt Q9UBG0)
inactive: crizotinib -0.3 | [1] -0.192 | duvelisib -0.49 | gandotinib 0.075 | tozasertib 0.063 | doramapimod 0.035 | [2] -0.184

MOCS3 (UniProt O95396)
inactive: pictilisib 0.004 | crizotinib -0.127 | [1] -0.176 | duvelisib 0.009 | gandotinib 0.227 | tozasertib 0.027 | doramapimod 0.072 | bafetinib -0.054 | [2] 0.348

LRRIQ1 (UniProt Q96JM4)
inactive: lapatinib 0.04 | crizotinib -0.278 | doramapimod -0.073

KLC1 isoform 10 (UniProt Q07866)
UniProt Q07866, sequence (Q07866 whole entry, looked up): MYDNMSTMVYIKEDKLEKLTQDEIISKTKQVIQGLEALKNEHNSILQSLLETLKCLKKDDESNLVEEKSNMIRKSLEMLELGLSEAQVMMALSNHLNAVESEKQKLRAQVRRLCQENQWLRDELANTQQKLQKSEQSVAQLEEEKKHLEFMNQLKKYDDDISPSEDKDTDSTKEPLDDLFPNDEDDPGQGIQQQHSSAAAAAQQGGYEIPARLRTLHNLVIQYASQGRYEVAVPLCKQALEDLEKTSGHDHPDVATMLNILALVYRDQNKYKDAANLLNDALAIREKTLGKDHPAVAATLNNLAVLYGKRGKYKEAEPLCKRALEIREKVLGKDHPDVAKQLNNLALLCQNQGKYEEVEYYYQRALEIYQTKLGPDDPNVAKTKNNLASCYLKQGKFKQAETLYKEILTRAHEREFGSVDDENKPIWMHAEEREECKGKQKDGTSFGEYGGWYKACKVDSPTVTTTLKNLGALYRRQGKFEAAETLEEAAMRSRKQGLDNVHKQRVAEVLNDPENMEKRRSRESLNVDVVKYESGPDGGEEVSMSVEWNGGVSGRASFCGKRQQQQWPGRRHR
inactive: pictilisib -0.167 | tozasertib 0.016 | bafetinib 0.032

KRI1 (UniProt Q8N9T8)
inactive: pictilisib -0.072 | crizotinib -0.057 | [1] 0.011 | duvelisib 0.036 | gandotinib -0.022 | tozasertib 0.014 | doramapimod 0.023 | bafetinib 0.009 | [2] 0.045

MRPL22 (UniProt Q9NWU5)
inactive: lapatinib -0.023 | crizotinib -0.047 | [1] -0.038 | gandotinib -0.018 | doramapimod 0.016 | [2] 0.05

MAP3K6 (UniProt O95382)
inactive: tozasertib -0.061

KRAS (UniProt P01116)
UniProt P01116, sequence (P01116 whole entry, looked up): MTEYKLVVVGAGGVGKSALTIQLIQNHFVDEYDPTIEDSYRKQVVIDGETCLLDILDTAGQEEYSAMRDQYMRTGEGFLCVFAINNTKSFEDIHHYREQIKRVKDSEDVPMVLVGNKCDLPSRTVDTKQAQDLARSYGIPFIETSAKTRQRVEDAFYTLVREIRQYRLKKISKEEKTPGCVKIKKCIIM
inactive: lapatinib 0.019 | crizotinib 0.017 | [1] -0.078 | duvelisib 0.001 | gandotinib 0.044 | tozasertib -0.013 | doramapimod 0.006 | [2] 0.145

MAP4K4 isoform 3 (UniProt O95819)
inactive: lapatinib -0.061 | pictilisib -0.049 | [1] 0.201 | duvelisib 0.078 | gandotinib -0.088 | tozasertib 0.014 | doramapimod 0.087 | bafetinib 0.03 | [2] -0.01

KIF21A (UniProt H0YI78)
inactive: lapatinib -0.11 | pictilisib 0.052 | duvelisib -0.013 | bafetinib 0.187

MARF1 (UniProt Q9Y4F3)
UniProt Q9Y4F3, sequence (Q9Y4F3 whole entry, looked up): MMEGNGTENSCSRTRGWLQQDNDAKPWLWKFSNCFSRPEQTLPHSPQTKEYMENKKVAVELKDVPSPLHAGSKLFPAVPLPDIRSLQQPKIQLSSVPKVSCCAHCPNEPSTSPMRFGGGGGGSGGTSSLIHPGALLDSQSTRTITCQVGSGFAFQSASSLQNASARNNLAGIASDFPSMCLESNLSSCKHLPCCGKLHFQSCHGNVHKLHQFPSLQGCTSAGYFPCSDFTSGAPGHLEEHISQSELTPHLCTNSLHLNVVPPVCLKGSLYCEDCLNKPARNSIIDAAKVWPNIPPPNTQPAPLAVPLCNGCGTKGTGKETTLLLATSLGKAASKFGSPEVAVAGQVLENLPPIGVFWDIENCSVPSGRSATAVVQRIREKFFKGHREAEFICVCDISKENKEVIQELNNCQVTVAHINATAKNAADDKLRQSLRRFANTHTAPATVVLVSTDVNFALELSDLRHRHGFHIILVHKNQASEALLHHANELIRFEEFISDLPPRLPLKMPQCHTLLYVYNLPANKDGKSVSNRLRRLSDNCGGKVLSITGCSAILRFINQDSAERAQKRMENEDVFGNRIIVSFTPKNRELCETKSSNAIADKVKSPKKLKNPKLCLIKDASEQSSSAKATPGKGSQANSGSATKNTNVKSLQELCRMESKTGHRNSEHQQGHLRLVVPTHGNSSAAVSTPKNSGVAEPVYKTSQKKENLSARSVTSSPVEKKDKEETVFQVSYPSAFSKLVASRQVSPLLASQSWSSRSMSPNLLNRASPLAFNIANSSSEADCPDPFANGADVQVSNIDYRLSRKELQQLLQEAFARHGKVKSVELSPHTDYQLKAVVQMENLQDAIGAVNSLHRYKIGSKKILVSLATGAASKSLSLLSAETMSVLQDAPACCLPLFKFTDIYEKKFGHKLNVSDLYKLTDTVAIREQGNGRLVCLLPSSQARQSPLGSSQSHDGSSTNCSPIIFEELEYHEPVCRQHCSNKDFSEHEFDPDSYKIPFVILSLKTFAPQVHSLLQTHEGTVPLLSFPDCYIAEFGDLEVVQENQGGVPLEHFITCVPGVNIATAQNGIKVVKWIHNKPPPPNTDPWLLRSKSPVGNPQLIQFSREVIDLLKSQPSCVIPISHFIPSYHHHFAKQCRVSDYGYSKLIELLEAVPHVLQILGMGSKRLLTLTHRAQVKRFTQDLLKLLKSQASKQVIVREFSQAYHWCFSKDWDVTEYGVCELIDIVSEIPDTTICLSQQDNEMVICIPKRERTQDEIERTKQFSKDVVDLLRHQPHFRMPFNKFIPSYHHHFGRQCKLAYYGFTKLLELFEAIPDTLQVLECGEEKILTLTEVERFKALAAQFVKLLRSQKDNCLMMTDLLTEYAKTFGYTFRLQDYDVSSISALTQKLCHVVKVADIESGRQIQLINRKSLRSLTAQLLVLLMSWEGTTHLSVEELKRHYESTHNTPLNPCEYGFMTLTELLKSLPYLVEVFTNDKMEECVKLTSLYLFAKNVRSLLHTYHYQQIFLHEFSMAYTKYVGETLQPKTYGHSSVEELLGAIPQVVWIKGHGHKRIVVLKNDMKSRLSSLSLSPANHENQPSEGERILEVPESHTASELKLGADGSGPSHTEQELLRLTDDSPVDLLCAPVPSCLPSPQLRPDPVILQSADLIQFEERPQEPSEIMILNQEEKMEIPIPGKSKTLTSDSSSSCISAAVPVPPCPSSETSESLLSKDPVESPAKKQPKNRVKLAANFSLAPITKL
inactive: pictilisib -0.212 | crizotinib -0.021 | [1] 0.035 | duvelisib -0.002 | gandotinib -0.1 | tozasertib -0.032 | doramapimod -0.004 | bafetinib -0.012 | [2] 0.095

MEGF8 (UniProt Q7Z7M0)
inactive: pictilisib -0.015 | crizotinib 0.113 | [1] -0.077 | duvelisib -0.167 | gandotinib -0.101 | tozasertib 0.02 | doramapimod -0.028 | bafetinib 0.068 | [2] -0.011

KIF3C (UniProt O14782)
UniProt O14782, sequence (O14782 whole entry, looked up): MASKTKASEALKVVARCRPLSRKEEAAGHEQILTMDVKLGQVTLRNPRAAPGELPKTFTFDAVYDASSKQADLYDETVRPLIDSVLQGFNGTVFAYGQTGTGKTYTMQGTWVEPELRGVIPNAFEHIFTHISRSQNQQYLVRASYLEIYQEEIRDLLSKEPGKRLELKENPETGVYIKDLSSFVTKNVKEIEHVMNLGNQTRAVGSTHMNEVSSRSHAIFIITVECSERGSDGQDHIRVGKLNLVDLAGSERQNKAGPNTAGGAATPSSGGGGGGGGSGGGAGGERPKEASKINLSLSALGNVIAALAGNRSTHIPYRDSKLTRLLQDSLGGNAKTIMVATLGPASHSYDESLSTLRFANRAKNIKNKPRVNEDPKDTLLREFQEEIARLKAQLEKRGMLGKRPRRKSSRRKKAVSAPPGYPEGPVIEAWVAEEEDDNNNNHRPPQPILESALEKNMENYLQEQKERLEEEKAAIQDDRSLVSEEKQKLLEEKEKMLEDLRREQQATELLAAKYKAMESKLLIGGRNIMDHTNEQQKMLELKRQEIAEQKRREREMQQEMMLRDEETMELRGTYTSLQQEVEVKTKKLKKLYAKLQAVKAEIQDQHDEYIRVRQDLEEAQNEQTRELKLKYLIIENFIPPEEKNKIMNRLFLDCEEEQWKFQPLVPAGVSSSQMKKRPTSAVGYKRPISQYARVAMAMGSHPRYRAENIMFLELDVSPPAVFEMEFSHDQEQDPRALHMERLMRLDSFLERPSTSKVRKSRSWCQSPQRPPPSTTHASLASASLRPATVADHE
inactive: lapatinib -0.172 | crizotinib -0.177 | [1] -0.119 | duvelisib 0 | gandotinib -0.002 | tozasertib -0.394 | doramapimod -0.031 | [2] 0.152

MAPKAP1 (UniProt Q9BPZ7)
inactive: crizotinib 0.02 | duvelisib -0.192 | tozasertib 0.113 | doramapimod -0.029

KIF18B (UniProt Q86Y91)
inactive: lapatinib -0.024 | crizotinib -0.008 | duvelisib 0.068 | tozasertib -0.161 | doramapimod 0.077

KIF2A isoform 2 (UniProt O00139)
inactive: [1] 0.192 | gandotinib -0.059 | [2] -0.059

MAP4K4 isoform 6 (UniProt O95819)
inactive: lapatinib -0.002 | pictilisib -0.092 | duvelisib -0.038 | tozasertib 0.102 | bafetinib 0.016

MAP4K2 (UniProt Q12851)
inactive: lapatinib -0.164 | pictilisib 0.126 | [1] 0.145 | duvelisib 0.077 | gandotinib 0.273 | tozasertib 0.054 | doramapimod 0.035 | bafetinib -0.126 | [2] -0.015

MEX3A (UniProt A1L020)
inactive: duvelisib 0.196

KMT2B (UniProt Q9UMN6)
inactive: crizotinib 0.073 | duvelisib -0.034 | tozasertib 0.073 | doramapimod -0.033

LRIF1 (UniProt Q5T3J3)
UniProt Q5T3J3, sequence (Q5T3J3 whole entry, looked up): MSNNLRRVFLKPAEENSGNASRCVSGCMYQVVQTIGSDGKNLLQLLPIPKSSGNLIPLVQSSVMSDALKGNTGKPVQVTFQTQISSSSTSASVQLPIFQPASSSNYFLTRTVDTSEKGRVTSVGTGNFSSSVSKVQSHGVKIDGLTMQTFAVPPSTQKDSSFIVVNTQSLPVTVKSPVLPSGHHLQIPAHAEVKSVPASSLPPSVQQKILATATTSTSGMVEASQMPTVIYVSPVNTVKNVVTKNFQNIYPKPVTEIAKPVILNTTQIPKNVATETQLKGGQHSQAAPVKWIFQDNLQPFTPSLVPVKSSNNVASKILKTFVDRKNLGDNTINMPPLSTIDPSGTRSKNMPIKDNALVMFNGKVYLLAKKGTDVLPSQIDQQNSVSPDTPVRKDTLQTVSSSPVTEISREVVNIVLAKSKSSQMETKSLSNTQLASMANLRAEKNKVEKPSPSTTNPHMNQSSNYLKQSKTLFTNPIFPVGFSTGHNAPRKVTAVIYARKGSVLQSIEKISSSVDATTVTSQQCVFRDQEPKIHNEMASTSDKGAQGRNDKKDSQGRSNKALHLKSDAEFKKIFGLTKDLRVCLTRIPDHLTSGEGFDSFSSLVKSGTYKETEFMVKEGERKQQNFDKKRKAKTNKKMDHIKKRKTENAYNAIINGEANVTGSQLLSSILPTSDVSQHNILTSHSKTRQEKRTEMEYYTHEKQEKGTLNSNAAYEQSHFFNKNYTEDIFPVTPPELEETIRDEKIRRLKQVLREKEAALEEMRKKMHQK
inactive: lapatinib -0.094 | crizotinib 0.019 | [1] -0.008 | duvelisib -0.133 | gandotinib 0.006 | tozasertib 0.039 | doramapimod 0.026 | [2] -0.038

KIFC3 isoform 6 (UniProt Q9BVG8)
inactive: pictilisib -0.127 | crizotinib -0.21 | duvelisib 0.089 | gandotinib 0.111 | tozasertib -0.111 | doramapimod -0.034 | bafetinib -0.221 | [2] 0.296
active: [1] -1.85

KIF26A (UniProt Q9ULI4)
inactive: pictilisib 0.039 | crizotinib 0.013 | [1] -0.065 | duvelisib -0.017 | gandotinib 0.003 | tozasertib 0.086 | doramapimod -0.002 | bafetinib -0.055 | [2] 0.002

LRRC9 (UniProt Q6ZRR7)
inactive: crizotinib -0.065 | [1] 0.032 | gandotinib -0.488 | tozasertib 0.053 | doramapimod 0.074
active: [2] 0.694

MDM1 (UniProt Q8TC05)
active: [1] -1.42 | [2] 0.554
inactive: lapatinib -0.004 | duvelisib 0.05 | gandotinib 0.336 | tozasertib 0.083

LRP1 (UniProt Q07954)
inactive: lapatinib -0.047 | crizotinib -0.488 | tozasertib 0.239 | doramapimod 0.022

LY6E (UniProt Q16553)
UniProt Q16553, sequence (Q16553 whole entry, looked up): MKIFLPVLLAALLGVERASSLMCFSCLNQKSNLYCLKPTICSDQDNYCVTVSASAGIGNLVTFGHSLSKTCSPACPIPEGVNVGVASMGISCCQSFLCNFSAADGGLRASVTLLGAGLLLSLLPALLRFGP
active: [1] -1.51
inactive: lapatinib -0.026 | pictilisib 0.071 | gandotinib 0.412 | tozasertib 0.079 | bafetinib -0.2 | [2] 0.588

MAP3K4 isoform 2 (UniProt Q9Y6R4)
inactive: crizotinib 0.044 | doramapimod -0.007

LYN isoform 2 (UniProt P07948)
inactive: crizotinib 0.049 | [1] 0.026 | duvelisib -0.357 | tozasertib 0.126 | doramapimod -0.076 | [2] -0.006
active: gandotinib 0.891

MED28 (UniProt Q9H204)
UniProt Q9H204, sequence (Q9H204 whole entry, looked up): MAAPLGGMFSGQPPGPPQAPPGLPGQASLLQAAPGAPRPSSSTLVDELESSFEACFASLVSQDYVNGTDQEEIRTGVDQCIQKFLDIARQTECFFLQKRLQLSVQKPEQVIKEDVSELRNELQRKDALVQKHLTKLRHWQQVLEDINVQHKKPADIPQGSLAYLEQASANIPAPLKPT
inactive: lapatinib 0.132 | crizotinib 0.021 | [1] -0.039 | duvelisib -0.034 | doramapimod -0.012 | [2] -0.038
active: gandotinib 0.394

MBTPS1 (UniProt Q14703)
inactive: pictilisib 0.012 | crizotinib -0.008 | [1] 0.114 | duvelisib -0.006 | gandotinib -0.164 | tozasertib -0.009 | doramapimod 0.01 | bafetinib -0.001 | [2] -0.15

MAPK7 (UniProt Q13164)
inactive: lapatinib -0.145 | crizotinib 0.246 | [1] -0.083 | gandotinib 0.161 | tozasertib -0.029 | doramapimod 0.01 | [2] -0.099

MPP5 (UniProt Q8N3R9)
inactive: pictilisib -0.091 | crizotinib -0.028 | [1] -0.003 | duvelisib -0.017 | gandotinib 0.01 | tozasertib -0.033 | doramapimod 0.115 | bafetinib -0.043 | [2] 0.099

LGALS3BP (UniProt Q08380)
inactive: lapatinib -0.239 | crizotinib 0.204 | [1] 0.035 | duvelisib -0.149 | gandotinib 0.197 | tozasertib 0.115 | doramapimod -0.087 | [2] 0.53

KRAS isoform 2 (UniProt P01116)
inactive: lapatinib -0.023 | crizotinib -0.016 | duvelisib -0.022 | tozasertib -0.043 | doramapimod -0.062
